The source of these data is ChEMBL document CHEMBL4513216, “Probing the Open Global Health Chemical Diversity Library for Multistage-Active Starting Points for Next-Generation Antimalarials” (ACS Infect Dis, 2020).

SMILES strings stand for the structures. The campaign covered roughly 69,000 compounds. About 8,600 (12%) showed an effect of 50% or more. The sample as a whole holds a higher share of strong results than the screen did.

This assay has as its system Plasmodium berghei. Put plainly: Screen against P. berghei liver stage (PbLuc), transformed with Luciferase, at 10uM. The class given is functional, HepG2. The settings on record: tested at 10 uM.
As for `CN(C)Cc1ccc(C(=O)N2CCCC(COc3ccc(F)cc3)C2)o1` (stereo unspecified), the INHIBITION came to 63%.
With `CN(C)CCN1C(=O)CO[C@@H]2CN(c3ncc(F)cn3)C[C@H]21` the figure was 17.2%; with `CCn1cc(NC(=O)C2CCN(Cc3ccccc3)CC2)cn1`, 21.6%; with `CC(C)c1nc(CN2CCCC(Cn3cncn3)C2)cs1` (stereo unspecified), 31.2%.
For `O=C(c1ccccc1F)N1CCC2(CC1)CC(Oc1ccccn1)CO2` (stereo unspecified) the value was 46.6%; for `Cc1ccc(CN(CCN(C)C)Cc2ncc[nH]2)s1`, 17.6%.
For `CS(=O)(=O)NCC1CCCN(C(=O)Nc2cccnc2N2CCCC2)C1` (stereo unspecified) the value was -8.69%; for `COc1ccccc1C1(O)CCCN(C(=O)c2cnc(SC)nc2)C1` (stereo unspecified), 36.9%.
Consider `Cc1cccc(CO[C@@H]2CC[C@H]3[C@H]2OCCN3Cc2ccoc2)n1`, for which the INHIBITION is reported as 67.5%.
With `Cc1ccc(OCCN(C)Cc2ccc(S(=O)(=O)N(C)C)o2)cc1` the figure was 47.7%.
For the compound `Cc1nnc(N2C[C@H](OCc3ccncc3)[C@H]3OCCC[C@H]32)s1`, the INHIBITION was found to be 19.5%.
With `Cc1ccc(CN2Cc3nnn(C)c3C(COCc3ccccn3)C2)s1` (stereo unspecified) the figure was -37.9%.
For `CN(C)c1ccc(C(=O)Nc2ccn(CCc3ccncc3)n2)cc1`, the INHIBITION is recorded as 5.91%.
For `Cc1nccc(N[C@H]2CN(C(=O)C3(C#N)CCOCC3)C[C@@H]2C(C)C)n1` the value was -5.1%; for `CCOC(=O)CNC(=O)NCc1cc(C)n(-c2ccccc2OC)c1C`, 63.1%; for `COCCC(=O)N1CCC2(CC1)CN(S(C)(=O)=O)Cc1ccccc1O2`, -0.66%.
For `CC(C)NC(=O)Nc1nc2c(s1)CN(C(=O)NCc1cccs1)CC2` the value was 46.4%; for `COCCNCc1cc2cc(C)cc(C)c2[nH]c1=O`, 14.6%; for `CC(CN1CCOCC1)OC(=O)c1ccccc1I` (stereo unspecified), 38.9%.
With `COC(=O)c1cc2c(OC)c(OC)c(OC)cc2[nH]1` the figure was 32.2%; with `CN(Cc1cccc2ncccc12)C(=O)CCC(F)(F)F`, 19.7%.
Consider `COc1cc(C)c(NC(=O)CCn2cccc2)cc1OC`, for which the INHIBITION is listed as -23.2%.
For `CC(C)(C)NCc1nn(Cc2ccccc2)nc1-c1ccccc1` the value was 45.8%; for `CCOC(=O)Cn1c(=O)c(OCC)nc2cnccc21`, 42.6%; for `Cc1[nH]ccc1C(=O)N1CCOCC12CCCC2`, 19.3%.
For `CN(C)CCN1C(=O)CCC12CCCN(C(=O)CC1CC1)CC2` (stereo unspecified) the value was 51.9%.
With `CC(NC(=O)CCn1c(=O)oc2ccccc21)c1ccccn1` (stereo unspecified) the figure was 8.65%.
Regarding `Cc1sc(NC(=O)CN2CCCC(c3ncc[nH]3)C2)c(C)c1C` (stereo unspecified), the INHIBITION was 94.1%.
`CC(=O)NS(=O)(=O)c1ccc(F)cc1C(F)(F)F`: the INHIBITION was found to be 35%.
With `CN(C)CCN1CC(C(=O)NCc2cn3cccnc3n2)CC1=O` (stereo unspecified) the figure was 23.9%.
With `CC(C)(CO)Nc1c(NCc2ccccn2)c(=O)c1=O` the figure was 6.34%; with `O=C(c1cc(=O)c(OCc2ccccc2)co1)N1CCSCC1`, 21.5%.
Take `COc1cc(N2C[C@H](C(=O)NC3CC3)[C@@H]3CCO[C@@H]3C2)ncn1`: the INHIBITION is on record as 12.7%.
For `CC(C)c1noc(CNC2CCCN(Cc3noc(C4CC4)n3)C2)n1` (stereo unspecified) the value was -42.1%; for `CCCc1n[nH]c(C2CN(C(=O)c3cncnc3C)CCO2)n1` (stereo unspecified), 36.1%.
For `COc1ccc(CNC(Cc2ccsc2)c2ncccc2C)cc1OC` (stereo unspecified) the value was 55.05%; for `CCCc1n[nH]c(C2CN(C(=O)CCCn3ccnc3C)CCO2)n1` (stereo unspecified), 87.2%.
For `Cc1nc2ccccn2c1CC(=O)N[C@@H]1CC[C@@H](N2CCCC2)[C@@H]1O` the value was -6.92%.
Turning to `CCOC1CC2(CCN(C(C)=O)CC2)c2cc(F)ccc21` (stereo unspecified), the INHIBITION is reported as -33.9%.
With `COC(=O)c1ncccc1N1CCCC1`, the INHIBITION is -0.71%.
For `CCC1CN(C(=O)NCCOc2ccc3c(c2)OCO3)CCO1` (stereo unspecified) the value was 30.2%.
With `COc1ccc(C)cc1Nc1nc2c(C)nn(C)c2c(=O)n1C` the figure was -2.13%; with `Cc1ccc(CN2CC[C@H]3[C@H](CO[C@H]3CN(C)C)C2)o1`, 13.1%; with `Cc1ccc(N2CCCC(c3[nH]ncc3-c3ccccc3)C2)nn1` (stereo unspecified), 56.2%.
For `Nc1cc2c(nn1)CCN(C(=O)C1CCc3ccccc31)C2` (stereo unspecified) the value was 17.4%; for `Cc1cnn(CCNCc2ccc(S(C)(=O)=O)cc2)c1`, -13.1%.
Consider `Fc1ccc(Br)c(NCc2nnsc2Cl)c1`, for which the INHIBITION came to 43.1%.
Take `Cc1cc(CNC(=O)c2cc(NC(=O)C(C)C)ccc2Cl)no1`: the INHIBITION is given as 68.3%.
For `CC(=O)N1CCCC(Cc2cncc(Br)c2)CC1` (stereo unspecified) the value was 54.6%; for `COCCNCc1cc2ccc(C)c(C)c2[nH]c1=O`, 1.475%.
For `O=C(c1ccc(O)cc1)N1C[C@@H]2OCCN(c3ncccn3)[C@@H]2C1` the value was -15.2%.
